# Pf growth 96h: P. falciparum growth inhibition at 96 hour, primary screen for plastid delayed-death inhibitors. 320,000 tested, 6.9% active. P. falciparum luciferase reporter growth, 96 h. AID 504834. Potency, µM (highest dose often 28.7 µM), for the others: at the top dose activity change, negative = inhibition, most hits filed as inhibitors; note: potency is the fitted concentration of half-maximal effect; % is set by controls: 0 for no effect and ±100 for the full control effect
#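 96 h incubation, 37 C, 5% CO2, of luciferase-reporter P. falciparum-infected RBCs (2% hematocrit, 0.05% parasitemia final) with test compounds; endpoint luminescence.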
# Shiga inhibitor: blocks Shiga toxin action in Vero cells; Vero cells, Shiga toxin protein synthesis inhibition reporter; inhibition, % at 38.7 µM; 290,000 tested, 9.2% active; AID 2315; in the data active = inhibition mostly above about 28%, no sharp cut-off; inactive = mostly below about 43%; note: 0% is about no effect
# LmPK inh: LmPK (Leishmania mexicana) enzyme inhibition; Q27686; purified LmPK, Kinase-Glo ATP luminescence, 1 h; Potency, µM (doses to about 57.5 µM), without a hit: at the highest dose activity change, negative = inhibition, actives largely listed as inhibitors; 290,000 tested, 0.37% active; note: potency is the fitted concentration of half-maximal effect; % is set by controls: 0 for no effect and ±100 for the full control effect
# Target sequence (Q27686 whole entry, looked up): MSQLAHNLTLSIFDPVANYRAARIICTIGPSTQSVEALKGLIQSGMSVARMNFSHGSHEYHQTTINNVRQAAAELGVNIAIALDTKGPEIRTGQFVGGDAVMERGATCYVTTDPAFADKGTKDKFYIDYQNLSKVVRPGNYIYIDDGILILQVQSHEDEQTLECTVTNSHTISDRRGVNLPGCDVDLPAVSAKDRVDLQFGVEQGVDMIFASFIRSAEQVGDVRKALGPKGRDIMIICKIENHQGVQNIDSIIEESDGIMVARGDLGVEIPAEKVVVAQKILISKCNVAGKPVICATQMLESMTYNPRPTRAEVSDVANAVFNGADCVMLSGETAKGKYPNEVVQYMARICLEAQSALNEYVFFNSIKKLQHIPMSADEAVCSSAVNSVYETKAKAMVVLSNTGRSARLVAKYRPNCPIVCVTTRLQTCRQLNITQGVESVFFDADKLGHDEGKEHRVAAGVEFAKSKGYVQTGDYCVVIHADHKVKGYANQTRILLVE
#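 Purified LmPK (0.1 nM) with 0.5 mM PEP and 0.1 mM ADP in imidazole buffer pH 7.2 with MgCl2/KCl, 1 h at room temperature. ATP formed was read by luciferase luminescence and normalized to no-enzyme and uninhibited controls.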
# Pf growth 48h: inhibits P. falciparum growth in the first generation, 48 h | 310,000 tested, 5.9% active | Potency, µM (top dose mostly 28.7 µM), for inactives: at the highest dose activity change, negative = inhibition, actives largely listed as inhibitors | P. falciparum luciferase growth in erythrocytes, 48 h; note: potency is the fitted concentration of half-maximal effect; % is set by controls: 0 for no effect and ±100 for the full control effect
#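 Here the parasites carry a stable luciferase gene and grow inside erythrocytes in Albumax-based RPMI medium with compound for one erythrocytic cycle. Activity is scored as loss of luminescent signal.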
# Cycloheximide cs: counter-screen for Shiga toxin inhibitors: cycloheximide protein synthesis inhibition; cell reporter, cycloheximide protein synthesis inhibition counterscreen; max response, %; 300,000 tested, 12% active; AID 2314; in the data active = max response mostly above about 13%, no sharp cut-off; inactive = mostly below about 14%; note: read at 38.3 µM for the half of the compounds with a filed dose; 0% is about no effect
# * = called active by the depositor; u = inconclusive; x = no result shown; [ ] = another dose, or the depositor's remark. Most compounds without a hit are left out; they make up all but 22% or so of the library. Unless noted, calls come from the whole dose curve; as a rule, active = well fitted inhibition curve with a large enough effect; inconclusive = small, poorly fitted or top-dose-only effect, or another doubt; inactive = no such curve, though single readings can be large or run the other way.
SMILES,Pf growth 96h,Shiga inhibitor,LmPK inh,Pf growth 48h,Cycloheximide cs
COc1ccc(C(=O)Cc2ccc(F)cc2)c(OC)c1,u,80*,-6%,105%,64*
CCN(c1ccccc1)S(=O)(=O)c1ccc(C(=O)Nc2cc(C)ccn2)cc1,u,x,x,16%,x
OCCn1nc(-c2ccccc2)cc1-c1ccccc1,u,4,0%,11%,1
CCCC(=O)c1ccc(-c2ccccc2)cc1,31%,84*,-11%,63%,28*
COc1ccc(N/C=C/C(=O)c2ccc(OC)c(OC)c2)cc1,u,56*,-7%,u,24*
Cc1ccc(-c2noc(CNS(=O)(=O)c3ccccc3)n2)cc1,187%,39*,0%,31%,43*
O=C(O)c1cc(-c2ccccc2)on1,-13%,5,-2%,x,-5
COc1ccc(OCc2cc(-c3ccc(Cl)cc3)no2)cc1,84%,35,-2%,258%,9
O=C(CNC(=S)NC(=O)C1CCCCC1)c1ccccc1,49%,114*,-7%,188%,75*
COc1ccc(C(=O)Nc2ccc([N+](=O)[O-])cn2)c(OC)c1,47%,107*,3%,196%,36*
Nc1ccc2oc3ccccc3c2c1,55%,4,1%,32%,14
CC1CC(C)CN(CC(=O)c2ccc(OC(F)F)cc2)C1 (configuration not stated),-26%,26*,-4%,7%,34*
COCCNC(=O)CC(=O)N/N=C/c1ccc(C(=O)OC)cc1,u,-13,-3%,27%,0
CCOC(=O)c1cnc(-n2nc(C)cc2C)nc1Nc1ccc(OC)cc1,1.9µM*,-2,6%,4.1µM*,1
O=C(c1cccc(Br)c1)N1CCN(S(=O)(=O)N2CCCCC2)CC1,14%,-11,-12%,16%,-10
CCOC(=O)c1c(C)n(CCOc2ccccc2)c2ccc(O)cc12,u,13,-15%,-12%,7
CCn1c(C)nc2cc(C(=O)NNC(=S)Nc3ccccc3OC)ccc21,62%,33*,-9%,113%,20*
Cc1cccc(-c2noc(CN(C)C(=O)c3ccoc3C)n2)c1,-8%,60*,1%,10%,11
COc1ccccc1N(C)S(=O)(=O)c1ccc(C(=O)OCC(=O)NCc2ccco2)cc1,4%[5.75 µM],1,6%,u,-3
Cc1ccc(C)c(CSC2=NCCN2S(=O)(=O)c2ccccc2)c1,u,7,-5%,u,9
CC(C)c1ccc(O)c(NC(=O)c2cccnc2)c1,10µM*,-13,3%,x,-3
CCN(CC)S(=O)(=O)c1ccc(N2CCCC2)c(NC(=O)c2nn(C)c(=O)c3ccccc23)c1,13µM*,x,x,13µM*,x
CN(CC(O)COCc1ccc2c(c1)OCO2)C1CCCCC1 (configuration not stated),45%,-13,-2%,6%,-1
CCOc1cc(CNc2ccc3c(c2)OCCO3)cc(Br)c1OCC(N)=O,u,29,5%,u,20*
Cc1ccc(-n2ncc3c(SCc4ccccc4)ncnc32)cc1,164%,20,-5%,195%,20*
SMILES,Pf growth 96h,Shiga inhibitor,LmPK inh,Pf growth 48h,Cycloheximide cs
O=C(O)c1cc(N/N=C/c2ccc(N3CCOCC3)cc2)ccc1Cl,390%,137*,2%,203%,59*
COc1ccccc1C(c1nnnn1Cc1ccccc1)N1CCN(c2nc3ccccc3s2)CC1 (configuration not stated),-5%[5.75 µM],17,0%,3.3µM*,-4
Cc1ccc(NC2=NC3(CCCC3)N=C(N)N2)c(C)c1,204%,-7,-5%,u,-3
CCN(c1ccccc1)S(=O)(=O)c1ccc(OC)c(NC(=O)c2cc(Cl)ccn2)c1,6.6µM*,x,x,u,x
Cc1ccc(C)c(-n2c(N)c(C(N)=O)sc2=S)c1,16%,16,0%,0%,-1
CN(C)CCNC(=O)/C(=C/c1ccc(-c2ccc(Cl)cc2Cl)o1)NC(=O)c1ccccc1,116%,-22,-2%,12µM*,-10
O=C(CCN=C1NS(=O)(=O)c2ccccc21)OCc1nnc(-c2ccccc2)o1,39%,x,x,2%,x
CC(=O)Nn1c(COc2ccccc2C)nc2ccccc2c1=O,18%,-8,-1%,20%,-4
O=Cc1cccn1Cc1ccccc1[N+](=O)[O-],9.3µM*,13,-1%,-2%,33*
NC(=O)CC(NC(=O)Cc1ccc(Br)cc1)c1ccc(NCCc2ccc(F)cc2)c([N+](=O)[O-])c1 (configuration not stated),u,3,6%,u,-9
O=C(CSc1ncnc2sc3c(c12)CCCC3)c1ccco1,-11%,156*,3%,39%,68*
Nc1nonc1-n1nnc(C(=O)N/N=C/c2cccnc2)c1-c1ccccc1,12µM*,-8,-9%,u,-8
Cc1cccc(OCC(=O)Nc2nnc(S(=O)(=O)N3CCc4ccccc43)s2)c1,x,-11,x,x,-11
CCn1c(O)c(N=NC(=O)c2ccc(CSc3nncn3C)cc2)c2ccccc21,12µM*,-8,1%,10µM*,-1
C/C(=N\NC(=O)c1nnn(-c2nonc2N)c1C)c1ccc(OCc2ccccc2)cc1,5%,57*,7%,50%,22*
CCOc1ccc(CN(C)C(=O)[C@H](C)NC(=O)c2ccco2)cc1OC,7%,-2,-1%,20%,-6
O=C(Nc1ccc(O)cc1)c1ccc2c(c1)C(=O)N(N1C(=O)c3ccccc3C1=O)C2=O,u,-30,-9%,13%,-2
COc1ccc(NC(=O)CCC(=O)c2ccc(Cl)cc2)cn1,8%,x,x,-22%,x
Cc1cc(-c2ccccc2)nc(N/N=C/c2ccco2)n1,-1%,85*,-3%,-1%,36*
O=C(NNC(=S)NC(=O)c1cccnc1)c1ccc(Cl)cc1,22%,-26,-2%,u,19*
CCC(C)(C)NC(=O)C(c1cccc(OC)c1)N(C(=O)CNC(=O)c1cccs1)c1cccnc1 (configuration not stated),-16%,-9,3%,u,-3
CS(=O)(=O)c1ccc2nc(NC(=O)c3ccc(=O)[nH]c3)sc2c1,0%,-4,2%,51%,-4
O=C1CC(=C(c2ccccc2)c2ccccc2)C(=O)N1CCCCN1CCN(c2ccccc2)CC1,3.3µM*,-13,5%,x,-2
COc1ccc(C(=O)O/N=C(/c2ccccc2)c2ccncc2)cc1,-29%,61*,-5%,184%,42*
CC(C)(C)OC(=O)NN1CC(=O)N2[C@@H](Cc3c([nH]c4ccccc34)C2(C)C)C1=O,6%,-8,-7%,1%,0
CCn1c(SCC(=O)N2c3ccccc3CCc3ccccc32)nnc1-c1ccc(OC)cc1,9.3µM*,15,5%,4.1µM*,-3
Cc1cc(C)n(CCc2nc(-c3ccc(C(C)(C)C)cc3)cs2)n1,u,7,1%,-13%,0
COc1cc(NC(=O)c2cccnc2Sc2ccc(C)c(C)c2)cc(OC)c1OC,10µM*,-5,1%,u,-6
Cc1ccc(CN2CCN(Cc3ccccc3)CC2)cc1,122%,12,0%,0%,-1

# Screens: PubChem, National Center for Advancing Translational Sciences (NCATS)
